Molecules are shown by their SMILES. Results filed as inconclusive are left out. A number with no mark means an inactive call. Calls of active or inactive are those of the source. Calls come from the whole dose curve; as a rule, active = well fitted inhibition curve with a large enough effect; inconclusive = small, poorly fitted or top-dose-only effect; inactive = flat fitted curve, though single readings scatter.

The nature of the test: High Content Assay for Compounds that inhibit the Assembly of the Perinucleolar Compartment: PC3M Cytotoxicity. Particulars: PC3M cells, ATPLite luminescence viability, 24 h; series mostly up to 46.1 µM; activity change, negative = cytotoxicity: at the top concentration. The method, boiled down:
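PC3M-GFP cells (2000/well) adhered 4 h, then given 23 nl of compound stock in duplicate. After 24 h at 37 C, ATP measured by ATPLite luminescence; camptothecin positive control, DMSO negative.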
A general note: In ATP-based viability assays light output follows the ATP content of the culture.
`CN(C)c1ccc(N=Nc2ccccc2C(=O)OCC(=O)NC2CCCC2)cc1`: the “activity change, negative = cytotoxicity” value was -11.2%.

Take `CCOC(=O)CSc1nc2c(sc3ccc([N+](=O)[O-])cc32)c(=O)n1Cc1ccco1`: the “activity change, negative = cytotoxicity” value was 8.39%.

On to `Cc1ccc(Cl)cc1N(CC(=O)N1CCCCCC1)S(C)(=O)=O`, for which the “activity change, negative = cytotoxicity” value was -19%.

As to `CN1c2ccccc2C(C)(C)C12CC(c1ccc(Cl)c(S(=O)(=O)N3CCCC3)c1)=NO2` (configuration not stated), the Potency was 3.98 µM (active).

In the case of `O=C1C(=Cc2cccs2)C(=O)c2ccccc21`, the “activity change, negative = cytotoxicity” value is -11.4%.

On to `C/C(N)=C(/C#N)C(=O)COC(=O)c1cc(C)n(-c2ccc(F)cc2)c1C`, for which the Potency was 12.6 µM (active).

As for `O=C(COC(=O)Cc1ccsc1)NCC1CCCCC1`, the “activity change, negative = cytotoxicity” value was 1.89%.

For the molecule `O=C(N/N=C/c1cc(Cl)ccc1O)C(=O)Nc1ccccc1OC(F)(F)C(F)F`, the Potency was 14.1 µM (active).

As to `C=CCN=c1scc(-c2ccccc2)n1/N=C/c1ccccn1`, the Potency was 14.1 µM (active).

For `O=c1[nH]cnc2c1C(c1ccccc1[N+](=O)[O-])c1c(nc[nH]c1=O)O2`, the “activity change, negative = cytotoxicity” value was 7.92%.

As for `C=CCNC(=S)N/N=C(\C)c1ccccn1`, the Potency was 6.31 µM (active).

With `Cc1ccc(-n2cc(-c3ccccc3)c3c(NN4CCOCC4)ncnc32)cc1`, the “activity change, negative = cytotoxicity” value is -0.717%.

Consider `CCOC(=O)Cn1c(-c2nonc2NC(=O)c2ccccc2F)nc2ccccc21`, for which the Potency is 4.47 µM (active).

On to `COc1ccc(CN2CCC(C(=O)NCCc3ccc(OC)c(OC)c3)CC2)c(OC)c1`, for which the “activity change, negative = cytotoxicity” value was -5.79%.

With `O=C1C(Nc2ccccc2)=C/C(=N/S(=O)(=O)c2cccs2)c2ccccc21`, the Potency is 15.8 µM (active).

For `CC(=O)N(C)C1=C(N2CCOCC2)C(=O)c2ccccc2C1=O`, the Potency was 15.8 µM (active).

As to `O=C(N/N=C/c1cc2c3c(c1O)CCCN3CCC2)c1ccccc1O`, the Potency is 3.16 µM (active).

In the case of `Nc1cccc(-c2nc3ccc(N)cc3s2)c1`, the Potency was 25.1 µM (active).

On to `COc1cc(C(=O)Oc2ccccc2/C=N/NC(=O)c2ccc(Cl)cc2)cc(OC)c1OC`, for which the Potency is 11.2 µM (active).

Turning to `O=C(N/N=C/c1c(O)ccc2ccccc12)c1cccc(C(F)(F)F)c1`, the Potency is 8.91 µM (active).

As to `O=C(N/N=C/c1ccccc1O)c1cccc(C(F)(F)F)c1`, the Potency was 10 µM (active).

`COc1cccc(CNc2cccc3cccnc23)c1O`: the “activity change, negative = cytotoxicity” value was -0.123%.

These data come from PubChem BioAssay AID2733 (National Center for Advancing Translational Sciences (NCATS), 2010).
